APOBEC3A inh – human APOBEC3A DNA deaminase inhibition | P31941 | recombinant A3A, FAM/TAMRA ssDNA deamination fluorescence | inhibition, % at 20 µM | 330,000 tested, 0.41% active | AID 493011;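 active = at least 40% inhibition at 20 µM here, with at most 30% in a related deaminase screen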;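 note: plate controls were A3A with DMSO for no effect and wells lacking A3A enzyme for full effect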
Target sequence (P31941 whole entry, looked up): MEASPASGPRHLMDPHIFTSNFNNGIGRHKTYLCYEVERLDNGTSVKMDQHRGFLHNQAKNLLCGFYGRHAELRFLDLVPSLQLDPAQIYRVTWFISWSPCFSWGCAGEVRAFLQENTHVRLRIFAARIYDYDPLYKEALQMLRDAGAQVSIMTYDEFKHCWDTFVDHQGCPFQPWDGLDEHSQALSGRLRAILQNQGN
CTSL1 counter – blocks F. hepatica cathepsin L1 in PFM18AAP counter-screen | recombinant F. hepatica cathepsin L1, Z-Leu-Arg-MCA fluorescence | inhibition, % at 5.96 µM | 300,000 tested, 0.49% active | AID 1906;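 active = inhibition above the mean of all tested compounds plus 3 SD, set per screening campaign, cut at about 17% in these data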;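 note: 0% = plate median of test compound wells and 100% = 1 µM Z-Phe-Ala-diazomethylketone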
APOBEC3G inh – inhibitors of human APOBEC3G DNA deaminase; recombinant A3G, ssDNA deamination FAM/TAMRA fluorescence; AID 493012; 330,000 tested, 0.28% active; inhibition, % at 20 µM;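 active = inhibition of at least 40% at 20 µM, with no more than 30% in the related APOBEC3A deaminase screen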;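 note: plate controls were DMSO wells with A3G for no effect and wells lacking A3G enzyme for full effect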
HGIII-sPLA2 inh – Blocks human group III sPLA2 activity; Q9NZ20; QFRET BODIPY PC-A2 liposome hydrolysis, fluorescence; inhibition, % at 12.2 µM; 370,000 tested, 0.56% active;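 active = inhibition above mean plus 3 SD of compounds lying within the high and low control bounds, cut at about 19% in these data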;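 note: 0% = median of test compound wells and 100% = no enzyme DMSO wells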
NALP1 inh – NALP1 inhibition. AID 2071. S. cerevisiae NALP1/ASC/caspase-1 growth, X-gal OD620, 72 h. inhibition, % at 10 µM. 280,000 tested, 0.61% active; in the data active = inhibition mostly above about 24%, no sharp cut-off; inactive = mostly below about 32%
sPLA2 confirm – human GIII-sPLA2 inhibition, confirmation; shares compounds with HGIII-sPLA2 inh; recombinant hGIII-sPLA2, BODIPY PC-A2 QFRET fluorescence; inhibition, % at 12.2 µM; 2,000 tested, 34% active; AID 743280;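 active = mean inhibition across triplicates above the hit cutoff set in the earlier primary screen, cut at about 19% in these data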;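 note: 0% = enzyme with DMSO and 100% = DMSO wells lacking enzyme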
535nm interf – optically interferes with 535nm fluorescence in sPLA2 counter-screen; shares compounds with HGIII-sPLA2 inh; AID 743282; inhibition, % at 12.2 µM; BODIPY FL product fluorescence interference, QFRET; 2,000 tested, 8.5% active;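 active = average inhibition above the solvent-only control mean plus 3 SD, cut at about 6% in these data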;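 note: 0% = DMSO with substrate plus product and 100% = DMSO with substrate alone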
BODIPY interf DR – counter-screen for HGIII-sPLA2 inhibitors: 535nm fluorescence interference, dose response. shares compounds with HGIII-sPLA2 inh. BODIPY FL product fluorescence interference, cell-free. IC50, µM. 240 tested, under 10 active. AID 743455;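 active = IC50 at or below 10 µM; inactive = IC50 above 10 µM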
An asterisk follows results filed as active; . = no result given; ! = repeats disagree. Sampled rows, rich in hits. Any-hit rate of the full collection: about 2%.

SMILES	APOBEC3A inh	CTSL1 counter	APOBEC3G inh	HGIII-sPLA2 inh	NALP1 inh	sPLA2 confirm	535nm interf	others
Cc1c(Cl)c(C(=O)NNC(=S)Nc2ccccc2)nn1C	3	-1	-1	29*	11	46*	0	BODIPY interf DR=>122
O=C(Cc1ccccc1)N/N=C/c1cccc([N+](=O)[O-])c1	0	0	-3	-2	-1	.	.
O=C(N/N=C/c1ccc([N+](=O)[O-])o1)C(=O)Nc1ccc(C(=O)O)cc1	11	-1	-3	4	-4	.	.
O=C(c1ccccc1O)N1N=C(C(F)(F)F)CC1(O)c1ccc([N+](=O)[O-])cc1 (centres undefined)	-4	2	-8	21*	-11	13	5
CCCC(=O)OC12CCCN(C1)/C(=C/c1ccccc1)C2 (centres undefined)	.	.	.	2	.	.	.
O=C(CN(C(=O)c1ccc(Cl)cc1)C1CCCCC1)Nc1ccc(Cl)c([N+](=O)[O-])c1	4	-1	1	20*	.	-7	-16
CN(C)c1ccc(NC(=O)Nc2ccc3c(c2)nnn3C)cc1	3	-15	-6	19*	-6	7	-4
CC(=O)Nc1ccc(-c2cc(NC(C)=O)n(-c3ccccc3)n2)cc1	-3	3	-7	4	35	.	.
CN(C)c1ccc(NC(=O)c2ccc3c(c2)nnn3C)cc1	-6	1	-7	18	10	.	.
Clc1ccc(CN2CCN(c3ncc(Cc4ccccc4)cn3)CC2)c(Cl)c1	.	.	.	3	.	.	.
C[C@H](O)[C@@H]1CN2CCc3c([nH]c4c(-c5ccc6c(c5)OCO6)cccc34)[C@@H]2C[C@@H]1N(C)C(=S)NCCc1ccccc1	.	.	.	2	.	.	.
O=c1c2c3c(sc2n(CCN2CCOCC2)c(=O)n1C1CCCCC1)CCCCC3	.	.	.	2	.	.	.
C#CCN1C(=O)[C@@](O)(c2cccn2C)c2cc(F)ccc21	.	.	.	5	.	.	.
CC1CC(C)CN(CCCNC(=O)C2CCN(c3ncnc4c3sc3cccc(F)c34)CC2)C1 (centres undefined)	4	2	-4	.	.	.	.
Cn1c(=O)c2c(ncn2CC(=O)OCC(=O)NC(c2ccccc2)c2ccccc2)n(C)c1=O	-7	-3	-8	21*	27	-1	-5
CN(C)C=NC1=NN(c2cccc(C(F)(F)F)c2)CC1	-2	-1	-8	21*	35	-5	-3
C=CCn1c(=NC(=O)c2ccc(S(=O)(=O)N3CCCc4ccccc43)cc2)sc2cc(S(N)(=O)=O)ccc21	0	-8	-5	-7	16	.	.
CN(C)c1ccc(C=c2c3cc([N+](=O)[O-])ccc3n3c2cc(-c2ccccc2)[n+]3C)cc1	.	.	.	48*	.	98*	-9	BODIPY interf DR=>122
Cc1cccc(NC(=S)NNC(=O)c2nn(C)cc2Cl)c1	-3	-2	-4	37*	-2	43*	1	BODIPY interf DR=>122
O=C(NCc1ccccc1Cl)C1CCC(CNS(=O)(=O)c2cccc3cccnc23)CC1 (centres undefined)	.	.	.	5	.	.	.
CC1=NN(c2ccccc2)C(=O)/C1=C/C=C/c1ccc(N(C)C)cc1	.	.	.	23*	-18	44*	9.7*
O=C(NC1CCCCN(Cc2cccc(Cl)c2)C1=O)c1cccc(C(F)(F)F)c1 (centres undefined)	.	.	.	-1	.	.	.
O=C(O)/C(=C\c1ccc(Cl)c([N+](=O)[O-])c1)c1ccc(S(=O)(=O)N2CCCCC2)s1	4	-2	0	-8	-10	.	.
CCCNC(=S)N(Cc1ccccc1)Cc1nc2ccccc2c(=O)[nH]1	-3	-1	-7	22*	27	-2	-11
O=C(NCCN1C(=O)C2C3C=CC(C3)C2C1=O)c1cc(F)cc(F)c1 (centres undefined)	.	.	.	4	.	.	.
O=C(CN1CCN(C2CCCCC2)CC1)NCCC1=CCCCC1	1	-2	-5	20*	-9	4	-19
O=[N+]([O-])C1=CC=C2C(=NC3(CCCCC3)N2O)C1=NC1CCCCC1	-1	2	-6	19*	14	25*	-3
COc1ccc(Cn2ccc3ccc(-c4ccc5ccn(C(=O)c6cccc(OC)c6)c5c4)cc32)cc1	.	.	.	-9	.	.	.
O=C(N[C@H]1CC[C@@H]2SC[C@@H](C(=O)O)N2C1=O)OCC1c2ccccc2-c2ccccc21	.	.	.	-11	.	.	.
COc1ccccc1N(C)S(=O)(=O)c1ccc(C(=O)NNC(=O)c2ccccc2O)cc1	-2	.	-5	20*	.	2	1

Assay outcomes: PubChem BioAssay, several laboratories
